# Experimental data reported in PubChem BioAssay (NCI).
# About 83,000 compounds went through this panel and 20% of them were active in at least one assay; those are over-represented in the sample as a whole.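 96-well plates, one dose, 48 hours. Percent growth reported; active if below 10.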 Unmarked numbers belong to inactive results. The source made the active and inactive calls.
# Key:
# Experiment in all cases: NCI-60 one-dose screen, 48 h (100 = growth as untreated, 0 = no growth, -100 = all killed)
# Conditions in all cases: 10 µM unless noted
# [1] = test system: RPMI-8226 leukemia
# [2] = test system: OVCAR-8 ovarian
# [3] = test system: OVCAR-5 ovarian
# [4] = test system: OVCAR-4 ovarian
# [5] = test system: SK-OV-3 ovarian
# [6] = test system: IGROV1 ovarian
# [7] = test system: OVCAR-3 ovarian
# [8] = test system: HS 578T breast
# [9] = test system: NCI/ADR-RES ovarian
# [10] = test system: BT-549 breast
# [11] = test system: MDA-MB-435 melanoma
# [12] = test system: SW-620 colon
# [13] = test system: MCF7 breast
# [14] = test system: HCT-116 colon
# [15] = test system: HCC-2998 colon
# [16] = test system: KM12 colon
# [17] = test system: T-47D breast
SMILES,growth [1],growth [2],growth [3],growth [4],growth [5],growth [6],growth [7],growth [8],growth [9],growth [10],growth [11],growth [12],growth [13],growth [14],growth [15],growth [16],growth [17] [%]
C=C(CNCCc1ccc(O)cc1)[C@@H]1CC[C@]2(COC3CCCCO3)CC[C@]3(C)[C@H](CC[C@@H]4[C@@]5(C)CCC(NCCO)C(C)(C)[C@@H]5CC[C@]43C)[C@@H]12 (stereo partly drawn),-56.8% (active),-85.1% (active),-93.1% (active),-91.5% (active),-48.9% (active),-83.9% (active),-94.4% (active),-51.5% (active),-79.3% (active),41.2%,-89.8% (active),-76.2% (active),-84.3% (active),-95.3% (active),-89.5% (active),-84.9% (active),–
Cc1cc(N2CCCCC2)nc(N(CCNc2ccnc3cc(Cl)ccc23)Cc2ccccn2)n1,-14.7% (active),52.8%,68.2%,41.6%,60.5%,31%,56.8%,53.5%,50.4%,64.3%,68.1%,45.7%,26.2%,16.2%,84.6%,55.2%,–
Cn1c(NCCc2ccc(O)c(O)c2)nc2c1c(=O)n(Cc1ccc(Cl)cc1)c(=O)n2C,37.9%,87.6%,94.9%,59.8%,82.3%,61.9%,62.6%,77%,88.5%,71.6%,76.3%,75.9%,75.3%,71.4%,89.3%,79.6%,–
CCN1CCN(c2ccc(Nc3cc(-c4cccnc4Nc4c(Cl)c(OC)cc(OC)c4Cl)ncn3)cc2)CC1,64.1%,69.2%,92.4%,48.8%,72.7%,57.4%,88.9%,51.8%,75.8%,60.1%,89.7%,55%,40.9%,71.9%,75.6%,73.9%,–
O=C1N/C(=N/O)S/C1=C/c1cn(-c2ccccc2)nc1-c1ccccc1,98.8%,89.9%,109%,111%,77.6%,77.4%,93%,83.1%,99.8%,92.3%,106%,107%,82.2%,82.4%,126%,86.4%,–
C[C@H]1[C@H](C)CC[C@]2(C(=O)N3CCN(C)CC3)CC[C@]3(C)C(=CC[C@@H]4[C@@]5(C)C/C(=C/c6cccnc6)C(=O)C(C)(C)[C@@H]5CC[C@]43C)[C@H]12,-59.3% (active),-76.2% (active),-77.8% (active),–,-89.5% (active),-69.2% (active),-93.2% (active),-30.7% (active),-75.1% (active),-81.2% (active),-65.1% (active),-49.9% (active),-73.8% (active),-88.2% (active),-92.3% (active),-89.3% (active),–
C[C@@H](C[C@H](CCOCc1cccnc1)c1ccccc1)c1cc2ccccc2o1,75%,88.6%,87.8%,81.6%,84.7%,83.8%,94%,85.1%,97.9%,102%,103%,91.6%,106%,75.6%,101%,88%,–
Cc1c(C(=O)O[C@H]2[C@@H]3[C@H](C)CC[C@H]3[C@]3(C)O[C@@]2(C2CCCCC2)C[C@H]3OC(=O)CO)ccc2ccccc12,-40.7% (active),28.6%,61.1%,39.4%,62.6%,63.3%,29.3%,-29.6% (active),8.05% (active),33.4%,39%,18.7%,3.27% (active),3.42% (active),5.5% (active),27.9%,–
CNC(=O)NCC1OC(n2cnc3c(NC(=O)Nc4ccccc4)ncnc32)C2OC(C)(C)OC12 (stereo not drawn),87.2%,100%,109%,89.6%,79.3%,–,89%,102%,101%,71.7%,101%,91.1%,85.4%,81.1%,95.5%,89.9%,74.7
